# From PubChem BioAssay
# ELG1 repair inh – qHTS screen for small molecules that inhibit ELG1-dependent DNA repair in human embryonic kidney (HEK293T) cells expressing luciferase-tagged ELG1. Potency, µM (titrated, usually from 46.1 µM), without a hit: at the top dose activity change, negative = inhibition, most hits filed as inhibitors. actives 2.3% (n = 330,000). HEK293T ELG1-luciferase reporter, luminescence, 16 h; DNA damage induced by 5-fluorouridine; note: potency is the fitted concentration of half-maximal effect; nearly all actives have a fitted effect of over 55% in size
#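 Overnight (16 hr) co-exposure of 2,000 cells/well to 5-fluorouridine and compound at 37 °C preceded detection. Luciferase was quantified via ONE-Glo luminescence; loss of signal denotes inhibition.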
# Coupling enz – qHTS Assay for Inhibitors of Fructose-1,6-bisphosphate Aldolase from Giardia Lamblia: Coupling assay counterscreen | coupling enzyme system counterscreen, AmpLite Red fluorescence | activity change, negative = inhibition, % at 58.2 µM, hits read low | actives 0.67% (n = 290,000); in the data active = activity change below about -30%
#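 Fluorescence at 525 nm excitation and 598 nm emission measured inhibition of the coupled detection system without aldolase. Compounds (at 57.5 uM final) were preincubated 10 min at room temperature with coupling enzyme reagent before a 20 min substrate/AmpLite Red step.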
# Sfp inh – qHTS Assay for Inhibitors of Bacillus subtilis Sfp phosphopantetheinyl transferase (PPTase); 4'-phosphopantetheinyl transferase ffp (Bacillus subtilis), Q9F4F7; Biochemical Sfp PPTase activity, qHTS; Potency, µM, for the others: largest response in the series, negative = inhibition, actives largely listed as inhibitors; actives 3.5% (n = 310,000);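 note: the enzyme is Sfp with the accession as filed and its product quenches rhodamine fluorescence; potency is the fitted concentration of half-maximal effect; 0% = enzyme reaction without inhibitor and -100% = no enzyme wells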
#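 Fluorescence-quenching assay: 15 nM Sfp-PPTase preincubated 15 min at room temperature with compound, then 5 uM rhodamine-CoA and 12.5 uM BHQ-2-labelled YbbR peptide added. Fluorescence (ex 525/em 598 nm) read at start and after 30 min; difference gives rate.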
# Giardia kill – Small Molecules that selectively kill Giardia lamblia: qHTS; activity change, % at 7.66 µM, hits read low; actives 0.15% (n = 340,000); Giardia lamblia trophozoite viability; in the data active = activity change below about -80%; inconclusive = between about -30% and that limit;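 note: parasites exposed to compound for two days anaerobically before the ATP read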
#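 Killing of trophozoites was scored by loss of ATP luminescence after a 48 hrs anaerobic exposure to compounds at 37 deg C, using 100 cells per well.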
# * = called active by the depositor; ? = inconclusive; / = not tested or not shown; ! = repeats disagree. Rows were chosen to be rich in hits. Some 5.5% of all compounds tested hit in one or more screens of this group. Unless noted, calls come from the whole dose curve; as a rule, active = well fitted curve in the direction sought with a large enough effect; inconclusive = small, poorly fitted or top-dose-only effect, or another doubt; inactive = no such curve, though single readings can be large; an effect the other way counts as inactive or inconclusive. Unless noted, % is set by controls: 0 for no effect and ±100 for the full control effect.
SMILES,ELG1 repair inh,Coupling enz,Sfp inh,Giardia kill
C[C@@H]1C[C@@H]([C@H](O)CC2CC(=O)NC(=O)C2)C(=O)[C@@H](C)C1,0.291µM*,-1.1,7.7%,-81.9*
CC1(C)C(O)CC(=O)[C@]2(C)C1CC(=O)[C@]1(C)C2CC[C@@]2(C)C(c3ccoc3)OC(=O)C3O[C@@]321 (stereo partly specified),/,6.4,1.8%,/
Cc1cccc2c1=NC(=O)/C(=C/c1c(O)[nH]c(=O)[nH]c1=O)C=2,1.2%,0.0,50.1µM*,-1.3
C[C@@H]1CC[C@H]2[C@@H](C)C(=O)O[C@@H]3OC4(C)CC[C@@H]1[C@]32OO4,/,1.5,-9.9%,/
C=C(CC1(CNP(=O)(c2ccccc2)c2ccccc2)CC1)c1ccccc1,/,-0.2,12.8%,/
Cc1o[nH]c(=O)c1C[C@@H](N)C(=O)O,/,-1.6,79.4µM*!,-5.6
CCOc1ccc(S(=O)(=O)O)c2cccnc12,/,/,70.8µM*,/
O=c1c2ccccc2nc(/C=C/c2ccc3c(c2)OCO3)n1-c1cccc(O)c1,16.4µM*,0.4,6.8%,-21.2
CCOC(=O)CC(SP(=S)(OC)OC)C(=O)OCC (stereo unspecified),/,/,39.8µM*,/
CC[n+]1c(-c2ccccc2)c2cc(N)ccc2c2ccc(N)cc21,/,-44.3*,?,-2.9
Oc1ccc(/C=N/NP(=S)(c2ccccc2)c2ccccc2)c(O)c1O,-0.1%,-15.7,39.8µM*,-2.8
N[C@@H](Cc1cc(I)c(O)c(I)c1)C(=O)O,14.1%,0.9,?,-5.8
COc1cccc(-n2c(CN3CCN(C)CC3)nc3ccc([N+](=O)[O-])cc3c2=O)c1,?,-0.8,7.94µM*,24.7
CN1C(=O)C(=Cc2ccc(OCC(=O)Nc3ccccc3)cc2)C(=O)N(C)C1=O,?,/,50.1µM*,8.5
COc1ccc(-n2c(/C=C/c3ccc(O)c(OC)c3)nc3ccccc3c2=O)cc1,?,-0.1,0.7%,-17.0
COc1cccc(-n2c(/C=C/c3ccc(O)c(O)c3)nc3ccccc3c2=O)c1,8.2µM*,-8.4,-10.1%,14.1
ClC=C(Cl)Cl,/,/,18.3%,/
O=c1c2ccccc2nc(/C=C/c2ccc(O)cc2)n1-c1cccc(O)c1,?,-0.8,-18.2%,?
COc1ccc(-n2c(/C=C/c3ccc4c(c3)OCO4)nc3ccccc3c2=O)cc1,23.1µM*,0.9,-22.7%,?
CN1CCN(c2ncc(C=O)s2)CC1,-3.3%,-37.4*,17.9%,3.9
O=C1c2ccccc2C(=O)c2ccccc21,/,1.3,21.5%,/
Cc1ccnc(-n2c(C)cc(C=C3C(=O)N(C)C(=S)N(C)C3=O)c2C)c1,0.3%,6.5,50.1µM*,9.5
CCOC(=O)c1c(/N=C/c2c(O)n(-c3cccc(C)c3)c(=O)[nH]c2=O)sc2c1CCCC2,17.1%,1.7,?,-2.3
Cc1c(N=Nc2c(O)[nH]c(=S)[nH]c2=O)c(=O)n(-c2ccccc2)n1C,8.6%,-2.7,44.7µM*,0.7
CCOC(=O)CC(SP1(=S)OCC2(CCCCC2)CO1)C(=O)OCC (stereo unspecified),/,/,/,-2.0
SMILES,ELG1 repair inh,Coupling enz,Sfp inh,Giardia kill
CCOC(=O)c1ncc2[nH]c3ccc(OCc4ccccc4)cc3c2c1COC,/,-0.2,9.9%,/
O=C1NC(=O)N(CCC2=CCCCC2)C(=O)/C1=C\c1cccs1,23.3%,-2.3,50.1µM*,-12.2
COc1cc(/C=C2/C(=O)NC(=O)N(c3ccccc3)C2=O)ccc1O,-8.7%,0.8,8.91µM*,-3.0
C/C(O)=C1\C(=O)[C@@H]2[C@H]3c4c[nH]c5cccc(c45)C[C@H]3C(C)(C)N2C1=O,/,/,56.2µM*,/
CN1CCC2(CC1)N=C(c1ccc(F)cc1)C(=S)N2,16.5%,0.4,79.4µM*,-11.0
Cc1cc(/C=C2\C(=O)NC(=O)N(c3cccc(Br)c3)C2=O)c(C)n1C,23.9%,0.8,1.7%,-17.9
COc1cc(OC)c(OC)cc1/C=C1\C(=O)NC(=O)N(Cc2ccccc2)C1=O,-11.7%,1.5,-14.1%,-2.7
COc1ccc(/C=C2/C(=O)NC(=O)N(c3ccccc3)C2=O)cc1CN1C(=O)c2ccccc2C1=O,6.9%,4.4,50.1µM*,-6.1
CCN1C[C@]2(C)CC[C@H](OC)[C@]34C5C[C@@H]6CC[C@@](O)(C5C(=O)O6)C(C13)[C@@H](OC(=O)c1ccccc1)C24,/,4.5,9.1%,/
CC[C@H]1CN2CCc3cc(OC)c(OC)cc3C2C[C@@H]1C[C@H]1NCCc2cc(OC)c(OC)cc21 (stereo partly specified),?,/,/,16.6
COc1ccc(C=C2C(=O)N(C)C(=O)N(C)C2=O)cc1COc1ccc(NC(C)=O)cc1,-9.3%,-3.3,39.8µM*,2.8
O=c1[nH]c(=S)n(-c2ccc(Cl)cc2)c(O)c1C=Nc1ccc(N2CCOCC2)cc1,0.3%,-4.7,2.4%,-3.9
Cc1c(N=Cc2c(O)n(Cc3ccc(F)cc3)c(=O)[nH]c2=O)c(=O)n(-c2ccccc2)n1C,-9.3%,4.9,-6.7%,0.3
Cc1cc(C=C2C(=O)N(C)C(=S)N(C)C2=O)c(C)n1-c1ccncc1,26.3%,-1.9,39.8µM*,-4.9
CC(C)CN1CCCC2(CCN(C(=O)Oc3ccccc3)CC2)C1,/,-1.4,1.7%,/
Cc1ccc(OCC(=O)Nc2ccc(Cl)cc2C(=O)c2ccccc2)cc1,?,0.2,-0.9%,6.0
CN(C)C1CSSSC1,/,-0.3,26.8%,/
COc1ccccc1N1C(=O)NC(=O)/C(=C\c2cnn(-c3ccccc3)c2)C1=O,22.7%,7.8,31.6µM*,?
C=CCn1c(O)c(N=Nc2c(C)n(C)n(-c3ccccc3)c2=O)c(=O)[nH]c1=S,-12.4%,-1.6,20µM*,-15.9
CC(=O)C1=C(O)C2C3c4c[nH]c5cccc(c45)CC3C(C)(C)N2C1=O (stereo unspecified),/,0.6,3.5%,/
CN1C(=O)C(=Cc2c(OCc3cnc(Cl)s3)ccc3ccccc23)C(=O)N(C)C1=O,-1.7%,0.2,?,-0.7
CCOc1ccc(-n2c(O)c(N=Nc3c(C)n(C)n(-c4ccccc4)c3=O)c(=O)[nH]c2=O)cc1,-0.3%,-0.3,44.7µM*,?
NC(Cc1cc(O)c(O)cc1O)C(=O)O (stereo unspecified),1.5%,/,/,/
CCCCCCC(=O)CCCCCC/C=C/C[C@@H](O)[C@H](O)[C@@](N)(CO)C(=O)O,/,2.7,3.7%,/
CCCCCC(O)C1C(=O)OC(C)C(O)\C=C/C=C\C=C/C=C\C=C(\C)C(O)C(O)C(O)CC(O)CC(O)CC(O)CC(O)CC1O (stereo unspecified),/,/,9.3%,/
